According to PubChem BioAssay AID2401 (Southern Research Specialized Biocontainment Screening …, 2010):
Screen size: about 2,200 compounds; about 530 (24%) were called active.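 Rule for the calls: active = inhibition above a set limit at one or more concentrations of the dose series; inactive = inhibition under that limit at every dose.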 Only a sample is shown. Results with a measured potency or affinity are listed apart.

Experiment: nmpC-GFP reporter counter-screen in S. Typhimurium, dose response, counter-screen for PhoP regulon inhibitor project, Salmonella Typhimurium, GFP fluorescence (AID 2401);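 note: S. typhimurium with Mg-insensitive nmpC-GFP reporter grown at 10 µM Mg2+; drop in reporter fluorescence reflects general culture growth inhibition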
Conditions: 4 h; series mostly up to 150 µM
With COc1ccc(OC)c(S(=O)(=O)N2c3cc(F)ccc3CCC2C)c1 (stereo not given) the outcome was “inactive”.
For CC1(C)CC(=O)c2c(nc3ccccc3c2N)C1, the outcome was “inactive”.
In the case of O=C(NNc1c2ccccc2nc2ccccc12)c1cccc(O)c1, the outcome is reported as “inactive”.
With Nc1nnc(SCc2ccc(F)cc2Cl)s1 the outcome was “inactive”.
In the case of CNC(=O)CN(c1ccc(F)cc1)S(=O)(=O)c1cc(C)ccc1OC, the outcome is reported as “inactive”.
In the case of CN1CCCC(OC(=O)CCCC(=O)OC2CCCN(C)C2)C1 (stereo not given), the outcome is reported as “inactive”.
With Cc1ccc2[nH]c3c(=O)n(CCc4cnc[nH]4)cnc3c2c1 the outcome was “inactive”.
For Cc1ccc(C(=O)COC(=O)CNS(=O)(=O)c2ccccc2)cc1[N+](=O)[O-], the outcome was “inactive”.
In the case of CC(C)n1cc(C(=O)N2CCCC(N3CCN(c4ccc(F)cc4)CC3)C2)cn1 (stereo not given), the outcome is reported as “inactive”.
For CCn1cc(C(C)(C)C)c(C#N)c1NC(C)=O, the outcome was “inactive”.
In the case of O=C(NC1CCCCC1)n1c(=O)oc2ccc(Cl)cc21, the outcome is reported as “inactive”.
In the case of O=C(CCN1C(=O)C2C3C=CC(C3)C2C1=O)N1CCN(c2cccc(Cl)c2)CC1 (stereo not given), the outcome is reported as “inactive”.
In the case of Cc1cccc(OCC(=O)N(Cc2cccs2)C2CCS(=O)(=O)C2)c1C (stereo not given), the outcome is reported as “inactive”.
With CC(C)OC(=O)c1ccc(NC(=O)c2ccccc2)cc1 the outcome was “inactive”.
With CC(C)Oc1cccc(C(=O)NC(=S)Nc2ccccc2)c1 the outcome was “inactive”.
For COc1ccc(Oc2coc3cc(OC(=O)c4cccs4)ccc3c2=O)cc1, the outcome was “inactive”.
In the case of COC(=O)c1ccc(NC(=O)c2ccc(N(C)S(C)(=O)=O)cc2)cc1, the outcome is reported as “inactive”.
In the case of O=C(CCCCCNc1nc(=S)[nH]c2ccccc12)NCCc1c[nH]c2ccccc12, the outcome is reported as “inactive”.
For O=C(NNC(=O)c1ccccc1-n1cccc1)c1ccc(Cl)c(Cl)c1, the outcome was “inactive”.
In the case of Cc1ccccc1NC(=S)N(CCCN1CCOCC1)Cc1ccccn1, the outcome is reported as “inactive”.
For CCOc1ccc(/C=N/O)cc1, the outcome was “inactive”.
In the case of CCOc1ccc(CCNC(=O)c2cc3sc(Cl)cc3n2C)cc1OCC, the outcome is reported as “inactive”.
In the case of CCN1CCN(C(=O)c2ccc(COc3ccc(Cl)cc3)o2)CC1, the outcome is reported as “inactive”.
With COc1ccc(C)cc1C(=O)CCC(=O)Nc1ccccc1N1CCOCC1 the outcome was “inactive”.
For C#CCOc1ccc(/C=N/O)cc1Cl, the outcome was “inactive”.
With COc1ccc(C(C(=O)NC2CCCC2)N(C(=O)c2ccoc2C)c2cc(C)cc(C)c2)cc1 (stereo not given) the outcome was “inactive”.
In the case of COc1ccc(NS(=O)(=O)c2cc(C)ccc2NC(=O)c2cc(C)oc2C)cc1, the outcome is reported as “inactive”.
In the case of Cc1cc2oc(=O)cc(CSc3nc(N)cc(N)n3)c2cc1C, the outcome is reported as “inactive”.
In the case of O=C(CSc1nncs1)Nc1ccc2c(c1)OCCO2, the outcome is reported as “inactive”.
With CCOc1ccc(OCc2ccc(C(=O)N3CCc4ccccc4C3)o2)cc1 the outcome was “inactive”.
For Cc1cc(C(=O)NCc2cccs2)cs1, the outcome was “inactive”.
In the case of COc1ccc2[nH]c(S(=O)Cc3ncc(C)c(OC)c3C)nc2c1 (stereo not given), the outcome is reported as “inactive”.
In the case of Cc1ccc(C(C)C)c(OCC(=O)Nn2c(=O)[nH]c3ccccc3c2=O)c1, the outcome is reported as “inactive”.
With O=C(NC1CC1)C1=NOC(CNc2ncc(C(F)(F)F)cc2Cl)C1 (stereo not given) the outcome was “inactive”.
In the case of O=C(Cc1n[nH]c(=O)c2ccccc12)OCC(=O)c1ccc2c(c1)OCCO2, the outcome is reported as “inactive”.
In the case of c1ccc(Cc2nnc(-c3ccccc3)o2)cc1, the outcome is reported as “inactive”.
For Oc1ccccc1CN1CCCN(Cc2ccccc2O)C1, the outcome was “inactive”.
In the case of CC(C)Cc1oc(C(=O)O)cc1CN1CCOCC1, the outcome is reported as “inactive”.
With COc1ccc(NC(=O)CN2CCCCC2)c([N+](=O)[O-])c1 the outcome was “inactive”.
For CC(C)(C)c1ccc(C(=O)NC(=S)NCc2cccnc2)cc1, the outcome was “inactive”.
For O=C(Nc1nc2cc3c(cc2s1)OCO3)C1=COCCO1, the outcome was “inactive”.
With CCOc1ccc(CSC(CC(=O)O)C(=O)O)cc1 (stereo not given) the outcome was “inactive”.
With O=C(CSc1ncnc2ccccc12)Nc1cc(S(=O)(=O)N2CCCCC2)ccc1Cl the outcome was “inactive”.
With Cc1ccc(CCNC(=O)C2CCN(S(=O)(=O)N3CCCC3)CC2)cc1 the outcome was “inactive”.
In the case of N#Cc1ccc(COC(=O)c2ccc3c(=O)[nH]c(CN4CCOCC4)nc3c2)cc1, the outcome is reported as “inactive”.
For COc1ccc(CN2CCOCC2)cc1Br, the outcome was “inactive”.
In the case of COc1ccc(CCNC(=O)c2ccc(CN3CCOCC3)cc2)cc1, the outcome is reported as “inactive”.
For COc1ccc(C(=O)Oc2c(CN3CCOCC3)cc(Cl)c3cccnc23)cc1, the outcome was “inactive”.
For COc1ccc(C2C(C(=O)c3cccs3)=C(O)C(=O)N2c2nnc(C)s2)cc1OC (stereo not given), the outcome was “inactive”.
For CCC(CC)C(=O)Nc1cccc(C(=O)N2CCCC2)c1, the outcome was “inactive”.
In the case of c1ccn2c(CNc3ncnc4sccc34)nnc2c1, the outcome is reported as “inactive”.
With Cc1cc(C)c2cc(CN(Cc3cccnc3)C(=O)c3ccc(F)cc3)c(Cl)nc2c1 the outcome was “inactive”.
For c1ccc(C2(CNc3ccccn3)CCCC2)cc1, the outcome was “inactive”.
With O=c1[nH]c(CSc2ncc(-c3ccc(F)cc3)n2Cc2ccco2)nc2ccccc12 the outcome was “inactive”.
In the case of CC(C)(C)C1CCC2(CC1)Nc1cccc3cccc(c13)N2, the outcome is reported as “inactive”.
With CCn1c2ccccc2c2cc(NC(=O)C(C)Oc3ccccc3)ccc21 (stereo not given) the outcome was “inactive”.
In the case of COc1cccc(N(C(=O)c2ccco2)c2nc(-c3sc(NC(=O)c4ccco4)nc3C)cs2)c1, the outcome is reported as “inactive”.
For Cc1ccc(Nc2nc(N)nc(CC#N)n2)cc1, the outcome was “inactive”.
With C/C(CC(=O)Nc1ccc(Cl)c(C(F)(F)F)c1)=N\NC(=O)c1cccc(O)c1 the outcome was “inactive”.
With CCCCCC(=O)Nc1ccc2ccccc2c1 the outcome was “inactive”.
With CC1CC(C)CN(CCCNC(=O)C2CCC(=O)N2C2CCCC2)C1 (stereo not given) the outcome was “inactive”.
In the case of Cc1ccc(NC2CC(=O)N(Cc3ccccc3)C2=O)cc1 (stereo not given), the outcome is reported as “inactive”.
With Cc1ccc(-n2nc(-c3ccc(N)cc3)cc2N)cc1 the outcome was “inactive”.
In the case of CC(C)=CCN1CCN(Cc2ccoc2)CC1CCO (stereo not given), the outcome is reported as “inactive”.
With O=C(CCCN1Cc2ccccc2C1)c1ccc(F)cc1 the outcome was “inactive”.
For CCOc1ccc(/C=C/C(=O)Nc2ccc(OC)cc2[N+](=O)[O-])cc1, the outcome was “inactive”.
With O=C(CSc1nc2ccccc2[nH]1)Nc1ccc(F)c(F)c1 the outcome was “inactive”.
With O=C(CNc1ccccc1)Nc1ccc(F)cc1 the outcome was “inactive”.
With COc1ccc(NC(=O)ON=C2c3ccccc3-c3ccccc32)cc1 the outcome was “inactive”.
For Cc1ccc(-c2cc(-c3ccc(Cl)cc3)c(C#N)c(N)n2)o1, the outcome was “inactive”.
With O=C1CCc2cc(S(=O)(=O)N3CCN(c4cccc(Cl)c4)CC3)ccc2N1 the outcome was “inactive”.
In the case of CCNC(=S)NNC(=O)c1ccc(OC(F)F)cc1, the outcome is reported as “inactive”.
In the case of Cc1ccc(NC(NC(=O)c2ccccn2)C(Cl)(Cl)Cl)cc1 (stereo not given), the outcome is reported as “inactive”.
With S=C(Nc1ccc(Cl)c(Cl)c1)N1CCOCC1 the outcome was “inactive”.
With COC(=O)CCC(=O)Nc1ccc(Cl)c(Cl)c1 the outcome was “inactive”.
